Assay results reported in PubChem BioAssay (NCATS).
Values joined by “and” are separate entries in the source; they are usually repeats but may differ in a detail not shown here. Equal values may be shown once. Results filed as inconclusive are left out. Values without a mark were called inactive. Active and inactive are the calls of the source. Calls come from the whole dose curve; as a rule, active = well fitted curve in the direction sought with a large enough effect; inconclusive = small, poorly fitted or top-dose-only effect, or another doubt; inactive = no such curve, though single readings can be large; an effect the other way counts as inactive or inconclusive.

Tests used:
[1] = target: Cellular tumor antigen p53 (Homo sapiens) (UniProt P04637); assay: Primary qHTS for small molecule compounds that upregulate eGFP-tagged delta133p53alpha (in N-terminal) cells. (AID 2060322); conditions: NCI-H358 eGFP-delta133p53alpha fluorescence, 24 h; activation: stronger effect = higher value; note: nearly all actives have a fitted effect of over 75% in size;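 for activation: cells pre-induced with doxycycline then dosed without doxycycline; 0% = DMSO vehicle and 100% = reference activator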
Chain of Cellular tumor antigen p53 (Homo sapiens) (P04637 whole entry, looked up): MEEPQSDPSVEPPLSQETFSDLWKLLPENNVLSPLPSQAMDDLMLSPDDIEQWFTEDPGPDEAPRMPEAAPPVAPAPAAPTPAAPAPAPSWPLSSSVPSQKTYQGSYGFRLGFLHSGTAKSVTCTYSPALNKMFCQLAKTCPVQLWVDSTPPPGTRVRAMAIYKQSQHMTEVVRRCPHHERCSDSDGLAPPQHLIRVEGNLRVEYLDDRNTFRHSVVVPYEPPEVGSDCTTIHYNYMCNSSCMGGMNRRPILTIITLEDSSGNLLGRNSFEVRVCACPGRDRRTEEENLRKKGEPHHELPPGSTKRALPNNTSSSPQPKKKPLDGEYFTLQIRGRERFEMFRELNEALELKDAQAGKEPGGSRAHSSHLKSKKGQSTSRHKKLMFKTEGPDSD
Outline: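 NCI-H358 cells pre-induced 24 h with 10 ng/ml doxycycline for eGFP-delta133p53alpha, plated dox-free and exposed 24 h at 37C to titrated compounds. Fixed, Hoechst-stained; gated GFP peak intensity by laser scanning cytometry, normalized to DMSO (0%) and 57.5 uM 5-azacytidine (100%).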

[2] = BET inhibitor-based combinations targeting novel dependencies in MECOM-rearranged (r) AML: SET-2 cell line (AID 2202231); conditions: SET-2 AML cells viability, CellTiter-Glo luminescence, 48 h; viability: stronger effect = lower value, concentration not given here; note: nearly all actives have a fitted effect of over 35% in size;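 for viability: plate controls were DMSO treated cells for no effect and wells without cells for full effect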
Outline: (§1)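 500 cells/well; 11-pt dose curve; 48 h, standard incubator; CellTiter-Glo luminescence after 15 min RT; DMSO/empty-well normalization; AUC plus Z-AUC (mean-centered within each line).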

[3] = BET inhibitor-based combinations targeting novel dependencies in MECOM-rearranged (r) AML: OCI-AML3 cell line (AID 2202232); conditions: CellTiter-Glo luminescence, 48 h; Potency: OCI-AML3 viability; series mostly up to 46 µM; note: nearly all actives have a fitted effect of over 35% in size
Outline: as §1

[4] = BET inhibitor-based combinations targeting novel dependencies in MECOM-rearranged (r) AML: MV-4-11 cell line (AID 2202233); conditions: MV-4-11 AML viability, CellTiter-Glo luminescence, 48 h; series mostly up to 46 µM; note: nearly all actives have a fitted effect of over 45% in size
Outline: (§2)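 Cells were plated at 500 per well and exposed to each drug across an 11-point dose range for 48 hr at standard incubator conditions. Viability was read by CellTiter-Glo luminescence, and activity was expressed as AUC and per-cell-line Z-transformed AUC.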

[5] = BET inhibitor-based combinations targeting novel dependencies in MECOM-rearranged (r) AML: UCSD-AML1 cell line (AID 2202235); conditions: UCSD-AML1 AML cells viability, CellTiter-Glo, 48 h; series mostly up to 46 µM; note: nearly all actives have a fitted effect of over 40% in size
Outline: as §2

[6] = BET inhibitor-based combinations targeting novel dependencies in MECOM-rearranged (r) AML: AML-191 cell line (AID 2202236; note: nearly all actives have a fitted effect of over 35% in size); conditions: AML-191 viability, CellTiter-Glo luminescence, 48 h; series mostly up to 46 µM
Outline: as §1

[7] = BET inhibitor-based combinations targeting novel dependencies in MECOM-rearranged (r) AML: AML-194 cell line (AID 2202237; note: nearly all actives have a fitted effect of over 40% in size); conditions: AML-194 (MECOM-r AML) viability, CellTiter-Glo, 48 h; series mostly up to 46 µM
Outline: as §1

[8] = BET inhibitor-based combinations targeting novel dependencies in MECOM-rearranged (r) AML: HNT-34 cell line (AID 2202234); conditions: HNT-34 AML viability, CellTiter-Glo luminescence, 48 h; series mostly up to 46 µM; note: nearly all actives have a fitted effect of over 35% in size
Outline: as §2
Potency is the fitted concentration of half-maximal effect.

Structure (SMILES) | activation [1] | viability [2] [%] | Potency [3] | Potency [4] | Potency [5] | Potency [6] | Potency [7] | Potency [8] | Potency [1] | Potency [2]
O=C(Nc1cc(Cl)cc2c1[nH]c1cnccc12)c1cccnc1 | 15.9% | 102 | inactive | inactive | inactive | inactive | inactive |  |  | 
CN(C)CC/C=C1/c2ccccc2COc2ccc(CC(=O)O)cc21 | -13% | 121 | inactive | inactive |  | inactive | inactive | inactive |  | 
C[C@](Cc1c[nH]c2ccccc12)(NC(=O)OC1C2CC3CC(C2)CC1C3)C(=O)NC[C@H](NC(=O)CCC(=O)O)c1ccccc1 (some centres undefined) | 8.58% | 110 | inactive | inactive |  |  | inactive | inactive |  | 
Cc1ccc(S(=O)(=O)OCC(=O)Nc2ccc(C(=O)O)c(O)c2)cc1 | 22.5% | 117 | inactive | inactive | inactive | inactive | inactive |  |  | 
NC(=O)c1cnc(N[C@@H]2CCCC[C@@H]2N)nc1Nc1cccc(-n2nccn2)c1 |  |  | 16.6 µM (active) | 3.32 µM (active) |  | 16.6 µM (active) | 18.6 µM (active) | 14.8 µM (active) | 34.3 µM (active) | 23.5 µM (active)
OC[C@@H](O)[C@@H](O)[C@H](O)[C@@H](O)CO | 6.34% | 117 | inactive | inactive |  |  | inactive | inactive |  | 
C[C@@H](NCc1cc2ccccc2[nH]1)c1cccc2ccccc12 | -11% |  | 14.8 µM (active) | 18.6 µM (active) |  | 13.2 µM (active) | 8.33 µM (active) | 10.5 µM (active) |  | 16.6 µM (active)
CC1CNc2c(cccc2S(=O)(=O)N[C@@H](CCCN=C(N)N)C(=O)N2CC[C@@H](C)C[C@@H]2C(=O)O)C1 (some centres undefined) | 8.55% | 116 | inactive | inactive | inactive |  |  |  |  | 
CN1CCN(c2cc(C(=O)Nc3ccc4c(c3)-c3c(c(C(N)=O)nn3-c3ccc(F)cc3)CC4)c(Cl)cn2)CC1 | 10.2% |  | 16.6 µM (active) | 7.42 µM (active) |  | 8.33 µM (active) | 8.33 µM (active) | 7.42 µM (active) |  | 8.33 µM (active)
CCN(CC)CCCCNc1ncc2cc(-c3cc(OC)cc(OC)c3)c(NC(=O)NC(C)(C)C)nc2n1 | 27.9% |  | 16.6 µM (active) | 11.8 µM (active) |  |  | 16.6 µM (active) | 8.33 µM (active) |  | 20.9 µM (active)
Cc1nc2cnc3ccc(C#Cc4cccnc4)cc3c2n1-c1ccc(C(C)(C)C#N)cc1 | 35.7% |  | 2.95 µM (active) | 0.742 µM (active) | 0.296 µM (active) | 0.59 µM (active) | 0.468 µM (active) |  |  | 1.66 µM (active)
COc1ccc(-c2oc3c(CC=C(C)C)c(O)cc(O)c3c(=O)c2O)cc1 | -9.57% | 97 | inactive |  | inactive | inactive | inactive | inactive |  | 
CC(=O)O[C@H]1C[C@@H]2CC[C@@H]3[C@H](CC[C@@]4(C)[C@H]3C[C@H]([N+]3(C)CCCCC3)[C@@H]4OC(C)=O)[C@@]2(C)C[C@@H]1N1CCCCC1 | 9.6% | 116 | inactive |  | inactive | inactive | inactive | inactive |  | 
C=CC(=O)Nc1cc2c(Nc3ccc(F)c(Cl)c3)ncnc2cc1OCCCN1CCOCC1 |  |  | 4.68 µM (active) | 1.32 µM (active) | 4.68 µM (active) |  | 11.8 µM (active) |  | 4.9 µM (active) | 14.8 µM (active)
COc1cc(S(C)(=O)=O)ccc1Nc1nc2ccc(-c3ccc(NC(=O)[C@H](C)c4ccc(F)cc4)cc3)cn2n1 | -11.7% |  | 0.934 µM (active) | 1.18 µM (active) | 1.32 µM (active) |  | 1.32 µM (active) |  |  | 0.235 µM (active)
S=c1nc[nH]c2nc[nH]c12 | -18.4% and 17.9% |  | 1.86 µM (active) |  | 3.72 µM (active) |  | 0.59 µM (active) | 16.6 µM (active) |  | 2.63 µM (active)
CCOC(=O)[C@H](CCc1ccccc1)N[C@@H](C)C(=O)N1[C@H](C(=O)O)C[C@@H]2CCC[C@@H]21 | 5.08% | 108 | inactive |  | inactive | inactive | inactive | inactive |  | 
COc1cccc2c1C(=O)c1c(O)c3c(c(O)c1C2=O)C[C@@](O)(C(=O)CO)C[C@@H]3O[C@H]1C[C@H](N)[C@H](O)[C@H](C)O1 |  |  | 0.0468 µM (active) | 0.0372 µM (active) | 0.0934 µM (active) | 0.186 µM (active) | 0.186 µM (active) |  | 12.3 µM (active) | 0.833 µM (active)
CN1C(=O)c2sccc2N(C)c2nc(Nc3ccc(S(N)(=O)=O)cc3)ncc21 | -6.75% |  | 1.66 µM (active) |  | 2.35 µM (active) | 3.72 µM (active) | 2.35 µM (active) | 0.934 µM (active) |  | 6.61 µM (active)
CC(S)C(=O)NCC(=O)O (centres undefined) | 9.72% | 114 | 8.33 µM (active) |  | inactive |  | inactive | inactive |  | 

Structure (SMILES) | activation [1] | viability [2] [%] | Potency [3] | Potency [4] | Potency [5] | Potency [6] | Potency [7] | Potency [8] | Potency [1] | Potency [2]
CCOC(=O)c1ccc(OC(=O)CCCCCN=C(N)N)cc1 | 31% | 106 | inactive |  | inactive | inactive | inactive | inactive |  | 
N#Cc1c(NC(=O)c2cccc3ccccc23)sc2c1CCCC2 |  |  | 0.332 µM (active) |  | 0.332 µM (active) | 0.296 µM (active) | 0.332 µM (active) | 0.372 µM (active) | 13.7 µM (active) | 0.525 µM (active)
CCCCCNC(=O)N1CCC(CN(Cc2ccc(Cl)cc2)Cc2ccc([N+](=O)[O-])s2)C1 (centres undefined) | -3.18% |  | 18.6 µM (active) | 20.9 µM (active) | inactive |  | inactive |  |  | 20.9 µM (active)
CC(C(C)N1CC(=O)NC(=O)C1)N1CC(=O)NC(=O)C1 (centres undefined) | 25.1% | 107 | 5.9 µM (active) | 1.18 µM (active) |  | 9.34 µM (active) | inactive |  |  | 
CC1=C(C)C(=O)C(C(CCCCCC(=O)O)c2ccccc2)=C(C)C1=O (centres undefined) | -10.7% and 34% | 93.3 | inactive | inactive | inactive | inactive | inactive |  |  | 
C=C(C)[C@@H]1CC[C@]2(C(=O)O)CC[C@]3(C)[C@H](CC[C@@H]4[C@@]5(C)CC[C@H](O)C(C)(C)[C@@H]5CC[C@]43C)[C@@H]12 | 7.46% | 115 | inactive |  | inactive | inactive | inactive | inactive |  | 
O=c1[nH]c(=O)n(C2CCCO2)cc1F (centres undefined) | -1.88% | 111 | inactive | 20.9 µM (active) |  | inactive | inactive |  |  | 
O=C(O)CCCCC(CCSCc1ccccc1)SCc1ccccc1 (centres undefined) | 1.42% | 107 | inactive |  | inactive | inactive | inactive | inactive |  | 
CCC(C)(C)c1ccc(CC(C)CN2C[C@@H](C)O[C@@H](C)C2)cc1 (some centres undefined) | -16.4% | 82.6 | inactive |  | inactive |  | inactive | inactive |  | 
CCn1cc(C(=O)O)c(=O)c2cc(F)c(N3CCN(C)CC3)cc21 | -2.51% and -35.6% | 97.2 | inactive |  | inactive | inactive | inactive | inactive |  | 
CC1(C)CCC(C)(C)c2cc(NC(=O)c3ccc(C(=O)O)cc3)ccc21 | -13% and 3.42% | 80.9 | inactive |  | inactive | 0.0021 µM (active) | inactive | 1.66 µM (active) |  | 
COc1ccc(CC2=NN3C([C@@H](CCc4ccccc4)[C@@H](C)O)=NC(C)C3C(=O)N2)cc1OC (some centres undefined) | -13.9% | 101 | 7.42 µM (active) |  | inactive | 16.6 µM (active) | inactive | 18.6 µM (active) |  | 
COC(=O)[C@H](c1ccccc1Cl)N1CCc2sccc2C1 | 12.2% | 110 | inactive |  | inactive | inactive | inactive | inactive |  | 
Cc1ccc2c(=O)c3cccc(CC(=O)O)c3oc2c1C | 16.3% | 108 | inactive | inactive | inactive | inactive | inactive |  |  | 
CC(=O)O[C@H]1C[C@@H]2CC[C@H]3[C@H]4C[C@H]([N+]5(C)CCCCC5)[C@@H](OC(C)=O)[C@@]4(C)CC[C@@H]3[C@@]2(C)C[C@H]1[N+]1(C)CCCCC1 | 5.41% | 114 | inactive |  | inactive | inactive | inactive | inactive |  | 
CN(CCOc1ccc(CC2SC(=O)NC2=O)cc1)c1ccccn1 (centres undefined) | 6.69% and 5.38% | 102 | inactive |  | inactive | inactive | inactive | inactive |  | 
CN1CCCN=C1/C=C/c1cccs1 | -2.82% | 73.8 | inactive | inactive | 2.95 µM (active) |  | inactive |  |  | 
COc1ccc(-c2ccc3cc(C(=O)O)ccc3c2)cc1C12CC3CC(CC(C3)C1)C2 | -14.2% and 5.04% | 111 | 0.0033 µM (active) |  | inactive | inactive | inactive | inactive |  | 
CS(=O)(=O)Oc1ccc2c(NC(N)=O)c(C(=O)c3ccc(Cl)cc3Cl)oc2c1 | -14% | 97.1 | inactive | inactive | inactive | inactive | inactive |  |  | 
CC(C)=CC[C@@H](O)C1=CC(=O)c2c(O)ccc(O)c2C1=O | 3.62% |  | 14.8 µM (active) |  |  | 10.5 µM (active) |  | 9.34 µM (active) |  | 10.5 µM (active)
